# Compound activity deposited in PubChem BioAssay by several laboratories.
# PKA-R1A activ = PKA-R1A complex activation. P00514+P68181. PKA-R1A dissociation, Cy5-IP20 fluorescence polarization; scaled: DMSO 0%, 113 µM cGMP 100%. activation, % at 11.4 µM. 340,000 tested, 0.083% active;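 active = percent activation above the mean of all tested compounds plus 3 SD, cut at about 19% in these data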;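 also: higher means more PKAc released from R1A so a rise in polarization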
# CHT allo act = allosterically activates the human high affinity choline transporter. AID 488977. 310,000 tested, 0.49% active. Q9GZV3. CHT-expressing cells, membrane potential dye, choline EC20; stronger effect = higher value; LV-AA mutant CHT in HEK293 cells. B-score at 10 µM;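 active = initial fluorescence not abnormally high and integrated response B-score, plate-corrected, over 3 SD above library mean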
# Target sequence (Q9GZV3 whole entry, looked up): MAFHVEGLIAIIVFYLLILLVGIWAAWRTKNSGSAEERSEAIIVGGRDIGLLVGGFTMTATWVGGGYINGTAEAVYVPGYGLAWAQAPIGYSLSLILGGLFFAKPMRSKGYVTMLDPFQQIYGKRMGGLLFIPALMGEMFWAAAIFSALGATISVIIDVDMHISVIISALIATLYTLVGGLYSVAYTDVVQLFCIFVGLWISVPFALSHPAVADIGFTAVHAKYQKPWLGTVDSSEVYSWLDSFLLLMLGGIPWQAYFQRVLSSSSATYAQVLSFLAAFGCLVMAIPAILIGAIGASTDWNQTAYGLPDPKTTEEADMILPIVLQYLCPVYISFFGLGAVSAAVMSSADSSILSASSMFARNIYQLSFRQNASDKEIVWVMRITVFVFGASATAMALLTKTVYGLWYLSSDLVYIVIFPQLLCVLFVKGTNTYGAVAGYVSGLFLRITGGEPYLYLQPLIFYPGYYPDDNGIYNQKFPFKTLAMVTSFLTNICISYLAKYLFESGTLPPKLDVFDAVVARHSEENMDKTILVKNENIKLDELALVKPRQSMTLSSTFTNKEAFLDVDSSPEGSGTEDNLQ
# CHT inh = inhibitors of human choline transporter CHT; Q9GZV3; CHT-expressing cells, membrane potential dye, choline response; stronger effect = lower value; AID 488975; 310,000 tested, 0.86% active; B-score at 10 µM;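 active = B-score over 3 SD under the library average, and starting fluorescence ratio not unusually high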;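 also: choline stimulus applied at its EC90 after an EC20 pre-addition; B-score computed on integrated fluorescence ratio after choline addition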
# ANO1 block = blocks the mouse calcium-activated chloride channel TMEM16A; Q8BHY3; HEK293 TMEM16A/YFP iodide influx fluorescence, ionomycin; normalized B-score (activity score, 25-100; higher = stronger inhibition) at 10 µM; 310,000 tested, 1.2% active; AID 588511;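 active = ratio plate-corrected score three or more library SD toward inhibition, starting fluorescence score within five deviations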;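 also: score derived from kinetic fluorescence span divided by baseline fluorescence per well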
# PKA-R2B act = activators of human PKA-R2B complex. 340,000 tested, 0.079% active. activation, % at 11.4 µM. P22694+P31323. PKA-R2B holoenzyme dissociation, Cy5-IP20 fluorescence polarization; R2B truncated from residue 108, S112A mutant; 0% DMSO only, 100% 113 µM cGMP;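 active = activation above a cutoff set at the mean over all compounds plus 3 SD, cut at about 18% in these data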;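 also: higher means more holoenzyme dissociation and a rise in polarization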
# ANO1 activ = activators or potentiators of mouse TMEM16A chloride channel; B-score at 10 µM; 340,000 tested, 0.3% active; Q8BHY3; HEK293 TMEM16A/YFP-H148Q/I152L, iodide quench fluorescence; stronger effect = lower value;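 active = fluorescence-ratio B-score plate-corrected deviation score at least 3 library SD below zero, with starting fluorescence score within 5 deviations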;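 also: channel opened by trigger with iodide after compound preincubation; score built on the fluorescence ratio of max minus min over baseline; more negative score means more quench and so TMEM16A activation or potentiation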
# A number is an active result; - = inactive; . = not tested or not shown; ! = not active in a repeat. Compounds with a hit are over-represented: about 2.5% of the library has one in this group of screens.
SMILES,PKA-R1A activ,CHT allo act,CHT inh,ANO1 block,PKA-R2B act,ANO1 activ
O=C(NCC(c1cccs1)N1CCOCC1)c1ccccc1NS(=O)(=O)c1ccc(Cl)c([N+](=O)[O-])c1 (centres undefined),-,-,-,25,-,-
N#CC1=C(N)NC(SCc2ccc(F)cc2)=C(C#N)C12CCCCC2,-,-,-,100,-,-
CC(=O)c1cn(CC(=O)NCC2CCCO2)c2ccccc12 (centres undefined),-,-,-,-,-,-4.8
Clc1ccc(OCCOCCN2CCCCC2)c(Br)c1,19,-,-,-,-,-
O=C(NCc1ccccc1)C1CCC(=O)N(CCN2CCOCC2)C1 (centres undefined),-,-,-,-,-,-
CSCCC1NC(=O)N(CC(=O)N2N=C(c3ccc(Cl)cc3)CC2c2ccco2)C1=O (centres undefined),-,-,-,25,-,-
Nc1nc(SCC(=O)c2cc(F)ccc2F)n[nH]1,-,-,-,-,-,-
CCOC(=O)CCC(=O)NNC(=O)c1ccc(NC(=O)c2ccccc2)cc1,-,-,-,-,-,-6.8
Cc1ccc(S(=O)(=O)N[C@@H](C)C(=O)N2CCC(C(=O)N[C@@H](Cc3ccccc3)C(=O)O)CC2)cc1,-,-,-,-,-,-
CC(CCC(C)C(C)(C)C)[C@@H]1CC[C@H]2C3C[C@H](OS(O)(=S)=S)[C@H]4C[C@H](OS(O)(=S)=S)[C@@H](OS(O)(=S)=S)C[C@]4(C)[C@H]3CC[C@]12C (some centres undefined) (tested in a mixture with another compound),-,.,.,.,-,-11
O=C(N/N=C/c1ccccc1OC(F)F)c1cc(-c2ccncc2)nc2ccccc12,-,-,-6,-,-,-
O=C(CC1OC(=O)c2ccccc21)Nc1cc(Cl)ccc1N1CCOCC1 (centres undefined),-,.,.,.,-,-
NNC(=O)c1cc2c(N3CCC(Cc4ccccc4)CC3)ncnc2s1,-,-,-,100,-,-
C(C#CCCCCCCCCC[n+]1ccccc1)#CCCCCCCCCC[n+]1ccccc1,-,7.6,-,-,-,-
COc1ccccc1CNC(=O)CSCc1cnn(-c2ccccc2)c1-n1cccc1,-,-,-,-,-,-
CCOC(=O)c1cnc2c(CC)cccc2c1NCCCN1CCOCC1,-,-,-,-,-,-
COc1ccc(S(=O)(=O)Nc2nc3ccccc3nc2Nc2ccc3c(c2)OCO3)cc1,.,-,-,-,.,.
CCOC(=O)C1(Cc2cccc(F)c2)CCN(Cc2cnn(CC)c2C)CC1,.,-,-,-,.,-
O=C(c1cccnc1)N1CCN(Cc2cccc(Br)c2)CC1,-,-,-,-,-,-5.8
CCC(C)Sc1ccc([C@H]2N[C@@](CC(C)C)(C(=O)OC)[C@H]3C(=O)N(CC)C(=O)[C@@H]23)cc1 (some centres undefined),-,-,-,-,-,-8.4
O=C(NC1CC1)c1cccc(S(=O)(=O)Nc2ccccc2F)c1,-,-,-,-,-,-4.9
Cc1cc(C)nc(-n2nc(C)cc2Nc2ccccc2)n1,-,-,-5.2,-,-,-
CCOc1ccc(/C=N/NC(=O)c2nnn(-c3nonc3N)c2COc2ccc(F)cc2)cc1,-,-,-,-,-,-5.8
Cc1noc(C)c1NC(=O)Nc1ccc2c(c1)CC(=O)N([C@@H](C)CO)C[C@@H](C)[C@@H](CN(C)C(=O)Nc1cccc3ccccc13)O2,-,.,.,.,-,-
Cc1ccc(C(=O)N2CCOCC2)cc1[N+](=O)[O-],-,-,-,-,-,-
SMILES,PKA-R1A activ,CHT allo act,CHT inh,ANO1 block,PKA-R2B act,ANO1 activ
CCCOc1cccc(-c2cc(C(=O)N/N=C/c3cccnc3)c3ccccc3n2)c1,-,-,-,25,-,-
CC1(c2ccc(OC(F)F)cc2)NC(=O)N(CC(=O)Nc2ccc3c(c2)OCO3)C1=O (centres undefined),-,-,-,-,-,-5.9
NS(=O)(=O)c1ccc(CNC(=O)c2ccncc2)cc1,-,-,-,-,-,-
C=CCSc1nc(O)c(CC)c(=O)n1C(C)CC (centres undefined),-,-,-,-,-,-
Cc1ccc(N2CCN(S(=O)(=O)c3ccc(F)c(C)c3)CC2)c(C)c1,-,-,-,-,-,-11
C#CCOCCOCCOCCNc1nc(N2CCN(C(=O)CCCCCCCCCCNC(=O)[C@H]([C@@H](C)CC)n3cc(CCCCN=C(N)N)nn3)CC2)nc(N2CCN(C(=O)CCCCCCCCCCNC(=O)[C@H](CO)n3cc(CCCCCN)nn3)CC2)n1,-,-,-,100,-,-20
Clc1ccc2[nH]c3c(NCC4CCCO4)ncnc3c2c1 (centres undefined),.,-,-,100,.,.
O=S(=O)(Nc1nc2ccccc2nc1Nc1ccc2c(c1)OCCO2)c1cccs1,-,-,-7.7,25,-,-
C=CC[C@@H](Cc1ccc(F)cc1)C(=O)OC[C@@H]1CCCN1C(=O)[C@H](CC=C)CC(=O)N(CCO)Cc1ccccc1,-,.,.,.,-,-
COc1cc(C(=O)Nc2ccc3c(c2)nc(C)n3C)cc(OC)c1OC,-,6.48,-,-,-,-
COc1ccc(O)c(/C=N/NS(=O)(=O)c2ccc(C)cc2)c1,-,-,-,-,-,-
CCOC(=O)C1CCCN(S(=O)(=O)c2ccc(C)cc2)C1 (centres undefined),-,-,-,-,-,-
C=C1C(=O)c2sccc2C(c2ccc(OC)c(OC)c2)C1COC(C)=O (centres undefined),-,.,.,.,-,-4.8
Cc1c(Cc2ccccc2)sc(NC(=O)C(C)(C)C)c1C(N)=O,-,-,-,-,-,-
COc1ccc(NC(=S)NNc2ccc([N+](=O)[O-])cc2S(=O)(=O)Nc2ccc(C)cc2C)cc1,-,-,-,100,-,-
Clc1cccc(Cl)c1C[n+]1cccc2ccccc21,-,-,-,-,-,-
CN1CCN(CCCN2c3ccccc3Sc3ccc(Cl)cc32)CC1,-,-,-,25!,-,-
C#CCOCCOCCOCCNc1nc(N2CCN(C(=O)CCCCCCCCCCNC(=O)[C@H]([C@@H](C)CC)n3cc(CCCCCN)nn3)CC2)nc(N2CCN(C(=O)CCCCCCCCCCNC(=O)[C@H]([C@@H](C)CC)n3cc(CCCCN=C(N)N)nn3)CC2)n1,-,-,-,-,-,-28
c1ccc(Nc2nc(-c3ccccc3)ns2)cc1,-,-,-,-,-,-8.95
Cc1cccc(C)c1OCC(O)CN1CCC(CN2C(=O)c3cccc4cccc(c34)C2=O)CC1 (centres undefined),-,-,-6.3,-,-,-
COc1ccccc1NS(=O)(=O)c1ccc(C)c(C(=O)NC2CCN(Cc3ccccc3)CC2)c1,-,.,.,.,-,-
COc1ccc(/C(N)=N/OC(=O)CSc2ccc(C)cc2)cc1,-,-,-,100,-,-
CCCOc1ccc(-c2c(C(=O)N/N=C/c3ccncc3)nnn2-c2nonc2N)cc1,-,-,-,-,-,-6.8
